Screening results as filed in PubChem BioAssay.
Yp Topo-I inh – blocks Yersinia pestis topoisomerase I activity; 360,000 tested, 0.064% active; Y. pestis Topo-I cleavage product accumulation, plate reader; activity, % at 10 µM; in the data active = activity above about 50%, passing the limit was not always enough
GDH-TPI counter – counter-screen for M. tuberculosis FBA inhibitors: GDH-TPI coupled enzymes; GDH-TPI coupled enzyme counterscreen, NADH absorbance; 360,000 tested, 1.2% active; inhibition, % at 4.8 µM; AID 588335; in the data active = inhibition above about 30%;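 also: 0% = DMSO wells and 100% = wells lacking the enzyme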
PrPC surface inh – cell surface PrPC inhibition, primary TR-FRET screen | P04156 | TR-FRET read-out | inhibition, % at 13.8 µM | 370,000 tested, 0.43% active; in the data active = inhibition above about 24%; also: 0% = median of the test wells and 100% = reference compound wells
TcdB inh – TcdB glycohydrolase inhibition; TcdB glycohydrolase enzymatic assay, plate reader; inhibition, % at 9.99 µM; 350,000 tested, 0.24% active; AID 652162; in the data active = inhibition above about 10%
FBA Mtb inh – inhibits M. tuberculosis FBA enzyme | AID 588726 | inhibition, % at 1 µM | 360,000 tested, 2.3% active | purified M. tuberculosis FBA, fluorescence read-out; in the data active = inhibition above about 27%;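 also: 0% = vehicle and 100% = reference inhibitor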
PrPC TRFRET cf – confirmation of inhibitors of cell surface human prion protein; shares compounds with PrPC surface inh; cell surface PrPC level, TR-FRET; inhibition, % at 13.8 µM; 1,500 tested, 65% active; AID 743200; in the data active = inhibition above about 25%
LD9 tox – counter-screen for PrPc inhibitors: cytotoxicity in LD9 cells; luminescence viability; shares compounds with PrPC surface inh; inhibition, % at 13.8 µM; 1,500 tested, 29% active; AID 743201; in the data active = inhibition above about 9.5%
Active calls of the source: *; . = no result shown. Shown are actives, neighbours in structure and some others; about 3.2% of the full set was active somewhere.

SMILES	Yp Topo-I inh	GDH-TPI counter	PrPC surface inh	TcdB inh	FBA Mtb inh	PrPC TRFRET cf	LD9 tox
COCC(=O)Nc1ccc2c(c1)C(=O)N(C)C[C@@H](OC)[C@@H](C)CN(C(=O)CC1CC1)[C@H](C)CO2	.	.	.	0	.	.	.
N#CC(C#N)=C(Nc1ccc(F)cc1)SCc1cccc(F)c1	0	16	28*	.	1	33*	35*
O=C(Nc1ccc(Cn2cccn2)cc1)c1ccc(COc2cccc(Br)c2)cc1	10	3	28*	.	-1	26*	2
CCCCn1c(N)nc2ccccc21	0	1	-1	.	0	.	.
CCN(CC)S(=O)(=O)c1ccc(NC(=O)CSc2ncnc3ccccc23)cc1	23	9	47*	.	0	60*	-13
Cc1c(NC(=O)c2ccccc2N)cccc1C(=O)O	4	-1	-3	.	14	.	.
CCOc1cc2[nH]c(=S)n(C(C)C)c(=O)c2cc1OCC	-1	29	33*	.	-1	36*	-1
CCCC(=O)Nc1ccc(C(=O)NNC(=S)NC(=O)c2ccc(Br)o2)cc1	5	24	32*	1	5	0	-3
CCC(=O)Nc1cc(-c2nn(C)c(=O)c3ccccc23)ccc1N1CCOCC1	2	4	-4	.	-3	.	.
CCCC#Cc1cnc2c(c1)C(=O)N([C@@H](C)CO)C[C@@H](C)[C@@H](CN(C)C(=O)c1ccc(F)cc1)O2	.	.	.	0	.	.	.
Cn1cnc([N+](=O)[O-])c1S(=O)(=O)c1ccc(Cl)cc1	0	9	37*	-5	1	0	91*
NC(Cc1ccc(Cl)cc1)c1csc(NC(=O)NCC2CCCCC2)n1 (configuration not stated)	-12	3	61*	3	-3	42*	-2
CC(C)NC(=O)N1C[C@H]2[C@@H](c3ccccc31)[C@H](CO)N2C(=O)c1ccc(F)cc1	.	.	.	0	.	.	.
CO[C@H]1CN(C)C(=O)c2cc(NC(=O)C3CCCCC3)ccc2OC[C@H](C)N(Cc2nccs2)C[C@@H]1C	.	.	.	0	.	.	.
O=S(=O)(Nc1cccnc1)c1ccc(Br)c2ccccc12	-7	5	36*	0	0	43*	-5
COCCn1c(C)cc(/C=N/NC(=O)c2cccnc2)c1C	8	7	5	-1	-1	.	.
CCCN(c1ccc(OCC)cc1)S(=O)(=O)c1ccc2c(c1)NC(=O)CO2	5	2	55*	3	2	56*	-2
C[C@@H]1CN([C@@H](C)CO)C(=O)c2cc(NC(=O)CCC(F)(F)F)ccc2O[C@@H](C)CCCCO[C@H]1CN(C)C(=O)CCCN(C)C	.	.	.	-1	.	.	.
CCCC#Cc1ccc(CC[C@H]2O[C@H]3CC[C@@H](CO)O[C@H]3C[C@H]2NC(=O)c2cnccn2)cc1	.	.	.	2	.	.	.
NC(CCc1ccccc1)c1csc(NC(=O)Nc2ccccc2Oc2ccccc2)n1 (configuration not stated)	-2	16	50*	-6	1	34*	3
COc1ccccc1C(=O)NC(=S)/C=C1/N(C)c2ccccc2C1(C)C	17	6	29*	-2	-5	49*	11*
O=C(O)C(=Cc1ccccc1[N+](=O)[O-])c1ccc2c(c1)OCO2	1	8	27*	-2	-4	0	-7
C[C@@H]1CN([C@@H](C)CO)C(=O)Cc2cc(NC(=O)Cn3cnnn3)ccc2O[C@H]1CN(C)C(=O)Nc1ccc(C(F)(F)F)cc1	.	.	.	-16	.	.	.
CCn1c(=O)c(C(=O)NCc2ccccn2)c(O)c2ccccc21	5	16	30*	.	4	40*	-5
CN(C)CCNC(=O)c1cccc(-c2cnc3c(NC=O)cc(-c4cc(F)c(F)c(F)c4)cn23)c1	-22	9	-16	0	1	.	.
COc1cccc(-c2ccc3c(c2)[C@H]2[C@H](CCN2S(=O)(=O)c2ccccc2OC)[C@@H](CO)N3)c1	.	.	.	-2	.	.	.
